Data: the supplement of paper PMC6555819

Columns and labels:
Assay in all cases: PBM binding z-score (relative to random genomic background probes); higher = stronger binding; sequences stand for … in GC…GCGATTGACAGCGTAGAATGAAGG
[1] = test system: FXR:RXRa (NR concentration 270 nM, RXRa partner concentration 90 nM)
Outline: (§1)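 Ligand-free nuclear receptor dimers were bound for 1 h to custom Agilent 4×180K protein-binding microarrays. Detection used antibodies against each partner (one per run). Binding z-scores rest on regression-normalized fluorescence, with random background probes as the reference.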

[2] = test system: LXRa:RXRa (NR concentration 270 nM, RXRa partner concentration 90 nM)
Outline: as §1

[3] = test system: LXRa homodimer (NR concentration 270 nM)
Outline: as §1

[4] = test system: LXRb:RXRa (NR concentration 270 nM, RXRa partner concentration 90 nM)
Outline: as §1

[5] = test system: LXRb homodimer (NR concentration 270 nM)
Outline: as §1

[6] = test system: PPARa:RXRa (NR concentration 270 nM, RXRa partner concentration 90 nM)
Outline: as §1

[7] = test system: PPARg:RXRa (NR concentration 180 nM, RXRa partner concentration 90 nM)
Outline: as §1

[8] = test system: PPARg:RXRa 270nM:90nM, anti-RXR (NR concentration 270 nM, RXRa partner concentration 90 nM)
Outline: as §1

[9] = test system: PPARg:RXRa 30nM:10nM, anti-RXR (NR concentration 30 nM, RXRa partner concentration 10 nM)
Outline: as §1

[10] = test system: PPARg:RXRa 90nM:30nM, anti-RXR (NR concentration 90 nM, RXRa partner concentration 30 nM)
Outline: as §1

Row | Sequence | PBM binding z-score [1] | PBM binding z-score [2] | PBM binding z-score [3] | PBM binding z-score [4] | PBM binding z-score [5] | PBM binding z-score [6] | PBM binding z-score [7] | PBM binding z-score [8] | PBM binding z-score [9] | PBM binding z-score [10]
1 | ATCGAAAGGTCGTCAGGTGAGTATACAGAAAGGC | 5.1 | 3.98 | 0.518 | 3.25 | 0.804 | 4.7 | 3.63 | 3.86 | 1.5 | 2.93
2 | GCGAGTGGGGCAAAGCAGGTTACCATAAGGTTGG | 0.592 | 0.51 | -0.115 | 0.552 | -0.338 | 1.36 | 0.889 | 1.12 | -0.171 | 0.35
3 | TATACAGGGTCAAAGGCCATAGTACGAATGTCGA | 7.3 | 6.15 | 2.85 | 5.09 | 2.38 | 6.27 | 9.09 | 7.76 | 6.42 | 8.54
4 | ACTAGTTGGTCAGCTGAGGTCACACGCAATTCGG | 4.13 | 3.59 | 2.5 | 3.3 | 0.152 | 3.71 | 1.57 | 2.37 | 0.407 | 1.44
5 | AATACAGGGTCATCGTAGGCCAGATTACGCACAG | 7.31 | 6.79 | 2.75 | 4.95 | 1.56 | 5.92 | 6.61 | 6.1 | 3.14 | 4.89
6 | AGTCAAAGTTCACTAGGTATCGTAAGATTCAGCT | 4.92 | 5.04 | 3.27 | 2.98 | 1.09 | 4.19 | 6.03 | 5.82 | 2.96 | 5.12
7 | ATCTCTAGGTAACAAGTTCAATGAAAGAGAGGAC | 1.38 | 1.5 | 1.01 | 1.42 | 1.28 | 2.44 | 2.44 | 2.87 | 1.22 | 2.61
8 | CGTCCAAGGTCAAGGCTAGGTCAGTGAAAGCATT | 7.26 | 5.52 | 1.5 | 4.11 | -0.26 | 5.33 | 4.97 | 5.35 | 1.61 | 4.01
9 | TCGAGTAAGTTAGTCGGGGCATTCAGCCAACATA | -1.52 | -0.541 | -0.717 | -0.128 | -0.869 | 0.00256 | -0.588 | 0.158 | 0.928 | 0.486
10 | TCTTGTAGATCAATAGAGGTTAATAAAGTGCGCT | 0.771 | 5.4 | 0.943 | 3.5 | -0.00633 | 1.72 | 0.484 | 1.59 | 2.72 | 2.15
11 | GCAGACAGGGGAAACGCAGGTAACTCAGGGTGGC | -0.526 | -0.555 | -0.616 | -0.597 | -1.27 | -0.505 | 0.299 | -0.604 | -1.01 | -0.89
12 | GCTAGCAGGCCATTTGGGTCCCTCAATGACGGGC | -0.228 | -0.686 | -0.879 | -1.21 | -1.22 | -0.512 | -0.133 | -0.261 | -0.743 | -0.708
13 | ATATGTAGGTTATCGGGGCATTCAGTTTGCGCAT | 1.18 | 1.49 | 0.936 | 2.57 | 1.81 | 3.95 | 5.76 | 5 | 2.48 | 4.06
14 | ATCTCTAGGTATCCAAGTTCAGTGAATGCCGAAC | 0.313 | 0.879 | 2 | 0.57 | 0.976 | 0.511 | 0.0341 | 0.21 | 0.21 | 0.503
15 | CGAACTAGGTCAGAACAGGACTGTGAAGGATGAT | 0.728 | 0.692 | -0.197 | 0.252 | -0.415 | 2.98 | 5.13 | 4.21 | 1.77 | 3.09
16 | TCATATAGGTAAAGAGGTGAAAGTCCGTAAGTTA | 1.74 | 1.63 | 0.378 | 1.56 | -0.0509 | 3.46 | 4.38 | 4.63 | 4.83 | 5
17 | CCTTACGGGTGAAGGTTATAGCACGGGTGGTACG | 0.149 | 0.504 | -0.127 | 0.0957 | -0.349 | 1.61 | 1.09 | 1.51 | -0.0216 | 0.958
18 | AGAATGAGGTTATACGTAGCTCAGGGAAGAAAGT | 1.61 | 1.23 | -0.204 | 1.05 | -0.347 | 2.86 | 1.46 | 1.95 | 0.439 | 1.23
19 | ATATGTAGGTTACCTCCGGGTCATTCAGGCTATG | 2.86 | 5.14 | 1.84 | 3.15 | 0.804 | 4.5 | 5.68 | 4.82 | 2.2 | 4.09
20 | TAACCAAGGTGAAAGGTCGTTGATGCACGCCTTG | 3.72 | 3.34 | 0.422 | 2.69 | 0.0179 | 5.18 | 8.43 | 8.06 | 8.2 | 8.96
21 | CCTAACGGGTCACGAGGTTATAGCACGACGAGCG | 6.1 | 4.05 | 0.263 | 3.54 | -0.146 | 5.76 | 6.41 | 5.88 | 2.76 | 4.48
22 | TCATATAGGTAAAAGTGAAAGTCGAACGATATGA | 0.173 | 0.399 | -0.314 | -0.0823 | 0.0543 | 1.84 | 3.25 | 4.43 | 4.62 | 4.68
23 | GGAACGAGGGCATTCGAATTGATAGCATGGCGAT | 0.807 | 0.373 | -0.335 | 0.239 | -0.211 | 1.31 | 1.15 | 1.14 | 0.413 | 0.651
24 | CGAACTAGGTCAGAACAGGACGGTGAAGGATGAT | 0.947 | 0.319 | -0.295 | -0.0399 | -0.471 | 2.64 | 4.74 | 4.11 | 2.15 | 3.38

Row | Sequence | PBM binding z-score [1] | PBM binding z-score [2] | PBM binding z-score [3] | PBM binding z-score [4] | PBM binding z-score [5] | PBM binding z-score [6] | PBM binding z-score [7] | PBM binding z-score [8] | PBM binding z-score [9] | PBM binding z-score [10]
25 | GCAGACAGGTGAAGCGCAGGTAACTCAGGGTGGC | -0.663 | -0.276 | -0.718 | -0.713 | -1.29 | -0.0823 | 0.129 | -0.656 | -1.07 | -0.9
26 | CTTCCAAGGTCAAAGGTCAGTGAAGAGATGACGG | 8.35 | 7.17 | 4.94 | 6.74 | 2.43 | 7.29 | 11.1 | 9.09 | 8.56 | 10.7
27 | TAGCCTAGGTCAGATCCGGCCAGTATACGCTATA | 1.78 | 1.41 | -0.272 | 1.05 | -0.172 | 1.69 | 0.79 | 0.773 | -0.199 | 0.368
28 | TCTTGTAGAACAACAGGAGGTTAAGAAAGATCGA | 0.0476 | 1.07 | -0.0587 | 0.901 | -0.216 | 1.28 | 0.33 | 1.56 | 2.79 | 2.15
29 | CGTCAAAGTTCAAATAAGGTAACGTAAAGCACGC | 7.39 | 6.55 | 4.89 | 4.17 | 3.25 | 4.95 | 4.86 | 5.6 | 2.25 | 4.67
30 | CCTCGGAGGATAACAGGAGGTCAGAGCTGCCAGA | 0.758 | 2.44 | 2.34 | 1.24 | -0.35 | 1.61 | 0.275 | -0.114 | -0.739 | -0.596
31 | TCTAGTTGGTCAAAGGACACACACTCGAAATGCG | 1.06 | 0.757 | 0.232 | 1.05 | 0.181 | 2.19 | 4.59 | 5.5 | 4.95 | 5.8
32 | CGTCCAAGGTCAATGCTAGGTTAGTGAAAGCATT | 6.49 | 4.7 | 0.436 | 3.76 | 0.627 | 5.08 | 3.32 | 4.3 | 1.15 | 2.85
33 | CCTAGCATGCCAGGGTCACTCAAGCATTTCGCTT | 2.11 | 1.85 | -0.459 | 2.23 | -0.94 | 3.15 | 0.542 | 1.23 | -0.373 | 0.276
34 | ATATGTAGGTTATCGAGTCATTCAGTTTGCGCAT | 0.672 | 1.1 | 0.419 | 1.04 | 0.701 | 3.37 | 4.61 | 4.14 | 2 | 3.27
35 | TCTGCTAGGTCAGTTGGCCAGCTAACGAGCTGCC | 0.857 | 0.327 | -0.78 | -0.127 | -0.163 | 1.2 | -0.0379 | 1.3 | 0.758 | 1.1
36 | CCGACTGGGGCAGAAAGGTGACCATACCATCCGG | -0.198 | -0.194 | -0.391 | -0.267 | -1.39 | 0.838 | 1.34 | 1.98 | -0.273 | 1.32
37 | TCTTGTAGATCAGCAGGTCAAGAAAGCTGGCCAA | 1.17 | 1.55 | 0.209 | 1.59 | -0.222 | 2.5 | 0.457 | 2.37 | 2.48 | 2.59
38 | CCTGCTAGGTCAATGGTCAGCTAGAGCAGCTCGC | 2.73 | 1.95 | -0.206 | 1.03 | -0.0711 | 3.04 | 4.26 | 5.05 | 2.14 | 4.51
39 | TCTGCTAGGTCAGTTAGTCAGCTAACGAGCTGCC | 0.761 | 0.452 | -0.662 | 0.131 | -0.11 | 0.983 | -0.0973 | 1.33 | 1.2 | 1.46
40 | ATCTCTAGGTAAAAGGTCAGTGAATCCCGAGGAT | 3.03 | 3.55 | 1.43 | 3.07 | 1.09 | 6.09 | 9.92 | 8.92 | 8.03 | 9.78
41 | CAAACTAGGTCACCGGAATGTCAAAGTCCGCATG | 4.57 | 3.52 | 0.679 | 2.64 | 0.303 | 5.44 | 8.97 | 7.22 | 5.76 | 7.24
42 | TAGCCTAGGCCATGCGGGCCAGTATAGTGTCGGC | -0.771 | -1.17 | -0.671 | -1.47 | -1.47 | -0.776 | -0.313 | -1.06 | -0.847 | -1.18
43 | GCTATTAGTTGAAAAGGCAACCGAATGATTCTCG | -0.25 | -0.013 | -0.222 | -0.163 | -0.383 | 0.216 | 0.532 | 1.07 | 0.168 | 0.651
44 | GCTAGTTCGTCAGTAAAAGGTCACACACCGGTCG | 3.31 | 4.47 | 4.75 | 4.05 | 0.683 | 4.56 | 1.96 | 3.56 | 1.55 | 3.22
45 | AGTCAAAGTTCAGGGCGAGGTAACGTAAAGCACG | 4.49 | 4.03 | 1.39 | 2.27 | 0.321 | 3.75 | 5.2 | 5.24 | 1.76 | 4.08
46 | CCTTCTAGGTCATGGTCAGCTAATCTACAGTATG | 3.87 | 2.77 | 0.676 | 2.12 | 0.355 | 4.37 | 5.63 | 5.39 | 2.57 | 4.28
47 | AGTCAAAGTTCAGCTAGGTAACGTAAGATATGCT | 3.9 | 3.86 | 1.68 | 1.91 | 0.177 | 3.34 | 4.61 | 4.73 | 2.11 | 4.07
48 | TAGACTAGGTCATTCAGGGGCCAGTATAGAAAGC | 4.16 | 3.02 | 0.5 | 2.45 | 1.5 | 3.77 | 5.02 | 4.54 | 2.12 | 3.67
